IL-1B inflam inh: inhibitors of inflammasome signaling (IL-1 beta secretion); THP-1 LPS/ATP IL-1B secretion, AlphaLISA, 16 h; hits give low values; activity change, % at 57.5 µM; 4.7% of 360,000 active; AID 743279; in the data active = activity change below about -50%; inconclusive = mostly about -30% to -49%
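Secreted IL-1B measured by AlphaLISA bead assay after 16 h compound exposure of THP-1 cells; compounds (final up to 57.5 uM) added 1 h before LPS (250 ng/mL) and ATP (1.25 mM) stimulation; lower signal means less secretion.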
DT40 TDP1 no CPT: qHTS for Inhibitors of human tyrosyl-DNA phosphodiesterase 1 (TDP1): qHTS in cells in absence of CPT; AID 686978, 2013; 15% of 420,000 active; DT40 Tdp1-/- hTDP1 cells, no CPT, ATP luminescence, 48 h; Potency, µM (highest dose often 46.2 µM), inactives show at the top dose activity change, negative = growth inhibition, usual class: inhibitors; also: potency is read from the fitted curve at half-maximal effect; nearly all actives have a fitted effect of over 55% in size
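Camptothecin absent (DMSO only). Human TDP1-complemented DT40 knockout cells, 400 cells/well, 37 °C for minimum 48 hr; ATP measured via CellTiter-Glo, 30 min dark incubation, luminescence.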
DT40 TDP1 CPT: growth inhibition of DT40 Tdp1-/-;hTDP1 cells with camptothecin (screen for TDP1 inhibitors). Potency, µM (highest dose often 46.2 µM), for the others: at the top dose activity change, negative = growth inhibition, usual class: inhibitors. 12% of 420,000 active. chicken DT40 Tdp1-/-;hTDP1 cells + 20 nM CPT, ATP luminescence, 48 h. AID 686979; also: potency is read from the fitted curve at half-maximal effect; nearly all actives have a fitted effect of over 55% in size
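Cell growth measured by CellTiter-Glo luminescence after a minimum 48 h, 37 C compound exposure with 20 nM CPT in Tdp1-knockout DT40 cells stably expressing hTDP1, seeded 400/well; qHTS titration format.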
HT1080NT lethal: kills 2HG-producing HT-1080-NT fibrosarcoma cells; HT-1080-NT fibrosarcoma viability, CellTiter-Glo ATP luminescence, 48 h; Potency, µM (top dose mostly 46.1 µM), for inactives: at the highest dose activity, negative = less viability, most hits filed as cytotoxic; 1.6% of 360,000 active;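 also: NT is the 2HG producing partner of a matched IDH1 knockdown line; potency is read from the fitted curve at half-maximal effect; 0% = DMSO-treated cells and -100% = media-only wells without cells; nearly all actives have a fitted effect of over 55% in size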
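Toxicity toward the 2HG-producing NT line was scored as %Activity, normalised to DMSO and no-cell wells, from CellTiter-Glo luminescence after 48 hours' treatment.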
HT1080 IDH1KD tx: kills HT-1080 cells with IDH1 knockdown | HT-1080 IDH1 knockdown viability, ATP luminescence, 48 h | Potency, µM (titrated, usually from 46.1 µM), without a hit: at the highest dose activity, negative = toxicity, usual class: cytotoxic | 2% of 360,000 active | AID 686971;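 also: potency is read from the fitted curve at half-maximal effect; 0% = DMSO wells and -100% = cell-free medium wells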
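Assay cells: HT-1080 with IDH1 knockdown, 750 per well, RPMI/5% FBS. Exposure: 48 h at 37 °C following 2 h pre-incubation. Read: CellTiter-Glo luminescence; fitted concentration-response, curve class assigned.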
Numbers without * were called inactive; u = inconclusive; x = no result shown; [ ] = remark or other dose. Most compounds without a hit are left out; they make up all but 19% or so of the library. Unless noted, calls follow the shape of the dose curve; as a rule, active = well fitted curve in the direction sought with a large enough effect; inconclusive = small, poorly fitted or top-dose-only effect, or another doubt; inactive = no such curve, though single readings can be large; an effect the other way counts as inactive or inconclusive. Unless noted, % is scaled to controls: 0 for no effect and ±100 for the full control effect.

SMILES | IL-1B inflam inh | DT40 TDP1 no CPT | DT40 TDP1 CPT | HT1080NT lethal | HT1080 IDH1KD tx
Cc1cc(=O)[nH]c(SCC(=O)NCC2CCCCC2)c1C#N | 20 | 0% | -5% | -2% | -7%
CCCN1CCN(c2ncnc3c2nnn3Cc2ccccc2)CC1 | 23 | 21µM* | 16µM* | -16% | u
O=C(NCc1ccccc1)C(c1ccco1)N(C(=O)c1ccccn1)c1ccc(F)cc1 (configuration not stated) | 11 | -7% | 2% | 1% | 7%
COC(=O)c1cccc(C(=O)N2CCc3c(C(=O)OC)c(OCc4ccccn4)cc(=O)n3CC2)c1 | x | -13% | -3% | x | x
COc1ccc(CNCCC(c2ccccc2)c2ccc3c(c2)OCO3)cc1 (configuration not stated) | -87* | 5.8µM* | 5.8µM* | u | u
Clc1cccc(Cl)c1Cn1cnc2c(N3CCCCCC3)ncnc21 | -74* | 10µM* | 18µM* | -6% | -4%
Cc1cc(C)cc(NC(=O)CC(C)n2nc(C)cc2C)c1 (configuration not stated) | x | u | 21µM* | x | x
COc1ccc(N2CCN(C(CNC(C)=O)c3ccco3)CC2)cc1 (configuration not stated) | 12 | 10% | 2% | 10% | 4%
CN(C(=O)c1oc(=O)c2ccccc2c1-c1ccccc1)c1cccc(Cl)c1 | x | 23µM* | 18µM* | x | x
COc1ccc(Cc2nnc(NC(=O)c3cccc(F)c3)s2)cc1OC | 10 | -1% | -3% | 6% | 6%
CN1CCC(N(C)C(=O)/C=C/c2cn(-c3ccccc3)nc2-c2cccs2)CC1 | -91* | 23µM* | u | 26µM* | 18µM*
COc1ccc(S(=O)(=O)Nc2ccc(S(=O)(=O)NCC3CCCO3)cc2)cc1 (configuration not stated) | -16 | 7% | -10% | 2% | 0%
COC(=O)c1sccc1S(=O)(=O)N(CC(=O)Nc1ccccc1)c1ccccc1 | x | u | -15% | x | x
COc1cccc(C(=O)c2c[nH]c(C(=O)NCc3cccnc3)c2)c1 | -26 | -25% | -15% | -18% | u
Cc1ccc(N2CC(C(=O)Nc3cccnc3)CC2=O)cc1C (configuration not stated) | 26 | u | 13% | 9% | 8%
CC1=C(C(=O)OCc2ccccc2)C(c2ccccc2OC(F)F)NC(=O)N1 (configuration not stated) | -7 | u | 29µM* | -11% | u
COC(=O)c1ccccc1NC(=O)C1=C(C)C(=O)OC12CCCCCC2 | x | 16µM* | 18µM* | x | x
O=C(Nc1nc(-c2ccccc2)cs1)C1CCCO1 (configuration not stated) | 2 | -12% | -5% | -4% | 4%
CC(=O)N1CCC(N(CCN2CCOCC2)C(=S)Nc2cc(C)ccc2C)CC1 | -8 | u | -7% | 16% | 14%
CN(C)S(=O)(=O)c1cccc(COC(=O)c2cccnc2Cl)c1 | 0 | u | u | 1% | -4%
CCOC(=O)C1CCN(C(=O)C2CCCCC2)CC1 | 20 | -9% | -35% | 13% | 5%
CC(=O)NC1=NN(C(C)=O)C(c2ccc(F)cc2)S1 (configuration not stated) | 42 | -33% | 2.6µM* | 10% | 5%
C/C=C(/C)C(=O)O[C@@H]1c2c(ccc3ccc(=O)oc23)OC(C)(C)[C@@H]1OC(=O)/C(C)=C\C | u | 9.2µM* | 16µM* | u | u
CC(CNC(=O)Cn1ccc(N)nc1=O)c1ccccc1 (configuration not stated) | -4 | 8% | -23% | 27% | 0%
Cc1csc2c(N3CCN(C(=O)NC(C)(C)C)CC3)ncnc12 | 22 | 18µM* | 15µM* | -2% | -11%
SMILES | IL-1B inflam inh | DT40 TDP1 no CPT | DT40 TDP1 CPT | HT1080NT lethal | HT1080 IDH1KD tx
Cc1ccccc1-n1ncc2c1CC(C)(C)CC2NC(=O)c1snnc1C (configuration not stated) | 5 | 26µM* | u | 1% | -11%
O=C(NC1CCCCC1)C(c1ccc(O)cc1)N(CC1CCCO1)C(=O)C1COc2ccccc2O1 (configuration not stated) | -13 | u | u | 4.6µM* | 4.6µM*
O=C(NCCO)C1CCN(C(=O)c2ccc(-c3ccccc3)cc2)CC1 | -8 | -16% | u | -2% | 1%
c1ccc(-c2csc(Nc3ccc4c(c3)OCCO4)n2)cc1 | 0 | u | 15µM* | -2% | 1%
CCCC1NC(=O)c2cccnc2-n2c1nc1cc(C)cc(C)c1c2=O (configuration not stated) | -21 | u | u | -2% | -9%
CCN(CC)c1ccc(/C=N/NC(=O)c2cccc(S(=O)(=O)Nc3ccccc3OC)c2)c(O)c1 | 98 | 2.9µM* | 3.3µM* | u | u
O=C(c1ccc(CSc2nc3ccncc3n2Cc2ccccc2F)cc1)N1CCCCC1 | x | u | -4% | x | x
CC(C)C[C@H]1COCCS(=O)(=O)N1Cc1cccc(Cl)c1 | 9 | u | 15µM* | 0% | 4%
O=c1c2ccccc2nc(/C=C/c2cccc([N+](=O)[O-])c2)n1CCO | u | u | -9% | -17% | -10%
COc1ccc(S(=O)(=O)N2CCCCCC2)cc1C(=O)N(C)CC(=O)Nc1cc(C)ccc1C | -14 | -20% | u | -1% | -10%
COc1ccc(OCC(=O)NCC(c2ccc(OC)cc2)N2CCCCC2)cc1 (configuration not stated) | 0 | 6% | -16% | 0% | -1%
CCOC(=O)Nc1ccc(S(=O)(=O)NC2CCCCC2)cc1 | 26 | u | u | -18% | -25%

Screens: PubChem BioAssay, National Center for Advancing Translational Sciences (NCATS)
